Sampled rows, rich in hits. Any-hit rate of the full collection: about 21%.
Pf growth 96h = Primary qHTS for delayed death inhibitors of the malarial parasite plastid, 96 hour incubation. P. falciparum luciferase reporter growth, 96 h. Potency, µM (titrated, usually from 28.7 µM), for the others: top-dose activity change, negative = inhibition, hits mostly inhibitors. hit rate 6.9% among 320,000; note: potency is the fitted concentration of half-maximal effect; % is set by controls: 0 for no effect and ±100 for the full control effect
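Plates of compound plus infected erythrocytes (2% hematocrit, 0.05% parasitemia final) incubate 96 hours, 37 C, 5% CO2. Detection reagent added; reduced luminescence from the parasites' luciferase reporter flags inhibition.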
FBPA Giardia inh = qHTS Assay for Inhibitors of Fructose-1,6-bisphosphate Aldolase from Giardia Lamblia | A8B2U2 | purified Giardia FBPA | Potency, µM (doses to about 59.6 µM), without a hit: at the highest dose activity, negative = inhibition, hits mostly inhibitors | hit rate 0.71% among 290,000; note: potency is the fitted concentration of half-maximal effect; % is set by controls: 0 for no effect and ±100 for the full control effect; nearly all actives have a fitted effect of over 55% in size
Target sequence (A8B2U2 whole entry, looked up): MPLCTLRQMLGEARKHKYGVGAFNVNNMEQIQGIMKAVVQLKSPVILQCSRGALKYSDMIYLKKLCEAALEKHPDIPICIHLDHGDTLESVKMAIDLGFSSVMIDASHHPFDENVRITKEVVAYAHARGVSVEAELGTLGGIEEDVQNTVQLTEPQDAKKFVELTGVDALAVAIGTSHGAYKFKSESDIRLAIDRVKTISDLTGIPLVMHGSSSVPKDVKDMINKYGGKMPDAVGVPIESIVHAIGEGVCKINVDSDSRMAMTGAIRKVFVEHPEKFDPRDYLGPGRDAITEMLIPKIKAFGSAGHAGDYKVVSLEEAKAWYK
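Giardia FBPA (40 nM reagent) was preincubated 10 min at RT with compound (up to 57.5 uM final), then substrate plus GAPDH/TPI/NAD/arsenate coupling system with diaphorase/resazurin was added; resorufin fluorescence (525/598 nm) was read after 20 min.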
Shiga toxin inh = A qHTS for Small Molecule Inhibitors of Shiga Toxin | Vero cells, Shiga toxin protein synthesis inhibition reporter | hit rate 9.2% among 290,000 | inhibition, % at 38.7 µM; in the data active = inhibition mostly above about 28%, no sharp cut-off; inactive = mostly below about 43%; note: 0% is about no effect
Pf growth 48h = Primary qHTS for delayed death inhibitors of the malarial parasite plastid, 48 hour incubation; AID 504832, 2011; P. falciparum luciferase growth in erythrocytes, 48 h; Potency, µM (top dose mostly 28.7 µM), inactives show top-dose activity change, negative = inhibition, hits mostly inhibitors; hit rate 5.9% among 310,000; note: potency is the fitted concentration of half-maximal effect; % is set by controls: 0 for no effect and ±100 for the full control effect
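Here the parasites carry a stable luciferase gene and grow inside erythrocytes in Albumax-based RPMI medium with compound for one erythrocytic cycle. Activity is scored as loss of luminescent signal.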
Cycloheximide cs = Cycloheximide Counterscreen for Small Molecule Inhibitors of Shiga Toxin | cell reporter, cycloheximide protein synthesis inhibition counterscreen | max response, % | hit rate 12% among 300,000 | AID 2314, 2010; in the data active = max response mostly above about 13%, no sharp cut-off; inactive = mostly below about 14%; note: read at 38.3 µM for the half of the compounds with a filed dose; 0% is about no effect
NS1 inh = qHTS Assay for Inhibitors of Influenza NS1 Protein Function. Potency, µM (top dose mostly 46.1 µM), for inactives: top-dose activity, positive = more growth. AID 2326, 2010. hit rate 0.4% among 270,000; calls by dose curve; note: potency is the fitted concentration of half-maximal effect; actives are rising curves; nearly all actives have a fitted effect of over 50% in size
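Growth recovery, yeast-based: influenza A NS1 expressed in S. cerevisiae causes slow growth, and suppressors are detected by OD600. The parent strain without NS1 is used as positive control.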
The depositor's hits bear a star; ? = inconclusive; · = no result given; [ ] = remark or other dose. Unless noted, calls come from the whole dose curve; as a rule, active = well fitted curve in the direction sought with a large enough effect; inconclusive = small, poorly fitted or top-dose-only effect, or another doubt; inactive = no such curve, though single readings can be large; an effect the other way counts as inactive or inconclusive.

SMILES | Pf growth 96h | FBPA Giardia inh | Shiga toxin inh | Pf growth 48h | Cycloheximide cs | NS1 inh
CCOc1ccccc1N(C)C(=O)CCS(=O)(=O)c1ccc2c(c1)NC(=O)C(C)S2 (centres undefined) | 104.2% | · | -6.9 | ? | -10.2 | 4.4%
CCOC(=O)C1=CC[C@H]2c3c(c4ccccc4n3C)C[C@H]1N2C | ? | · | · | 0.8% | · | ·
CNc1ccccc1C(C)(C)c1cc(-c2cc(C)cc(C)c2)no1 | 9.28µM* | -6.7% | -7.7 | ? | -6.9 | 2.7%
C=CCn1cn[nH]c1=S | 34.9% | ? | -4.0 | 20.8% | -1.2 | 1.6%
O=C(Nc1ccccc1)Nc1ccccc1 | · | -4.8% | 92.9* | · | 48.1* | ·
CN(C)c1ccc(N/C=C/C(=O)c2ccc(F)cc2)cc1 | · | -29.5% | 63.1* | ? | 64.5* | 5.4%
CCn1c(=O)c2cc(C(=O)N(C)c3ccc(OC)cc3OC)sc2c2ccccc21 | 10.4µM* | -4.9% | -8.0 | ? | -2.2 | 2.8%
Cc1c(NC(=O)Nc2cccc(C#N)c2)c(=O)n(-c2ccccc2)n1C | 3.7µM* | 2.0% | -9.6 | 11.7% | -1.9 | 4.4%
CCOCCOC(=O)c1cccc2c1-c1ccccc1C2=O | -8.4% | 11.4% | 2.2 | -3.9% | 1.2 | -10.0%
COc1ccc2c(c1)C(=O)N1[C@H]3c4cc(Br)ccc4OC[C@@H]3[C@H](c3ccccc3)[C@]1(C)C(=O)N2 | 11.7µM* | · | · | ? | · | ·
CCOc1ccc(N2CC(C(=O)Nc3ccc(S(=O)(=O)NCC4CCCO4)cc3)CC2=O)cc1 (centres undefined) | ? | -1.8% | -4.2 | -11.1% | -9.6 | -3.2%
CCc1[nH]nc(C(=O)N2CCCC(C(=O)c3cccc(OC(C)C)c3)C2)c1C (centres undefined) | ? | · | 50.7* | ? | 24.1* | -16.0%
O=C1NC(=O)N(c2ccccc2)C(=O)/C1=C/c1coc2ccc(O)cc2c1=O | 51.3% | -0.8% | 28.2* | -6.2% | 23.6* | -5.3%
COc1cc(C2CC(c3cccs3)=NN2C(=O)CCl)ccc1OC(F)F (centres undefined) | ? | -10.4% | 62.9* | ? | 14.7 | -15.4%
O=C(CS(=O)(=O)c1ccccc1)Nc1ncc([N+](=O)[O-])s1 | 0.7% | -6.4% | -6.3 | 11.7% | -3.5 | 26.0%
CCCCC(=O)NC(c1cccs1)c1cc(Cl)c2cccnc2c1O (centres undefined) | 0.0% | 1.6% | -3.6 | 0.738µM* | -3.4 | -53.3%
COc1ccc(/C=N/NC(=O)c2nn(C)cc2Br)cc1CSCc1ccco1 | -5.8% | · | 38.3* | -12.4% | 30.7* | -0.3%
COc1ccc(/C=N/Nc2nn3cnnc3c3ccccc23)cc1 | ? | 14.5% | 9.2 | ? | 4.1 | 5.7%
CC(C)COC(=O)c1ccc(NC(=O)C2C3CCC(C3)C2C(=O)O)cc1 (centres undefined) | 14.1% | 24.2% | 73.6* | 78.9% | 61.8* | -7.1%
Cc1ccccc1C[n+]1cccc2ccccc21 | ? | · | · | 0.37µM* | · | ·
Cc1ccc(/C=C2/SC(=O)N(CC(=O)N3CCOCC3)C2=O)s1 | 0.0% | 5.7% | 27.3 | 0.0% | -4.9 | 11.6%
Cc1cc2ccccc2n1CCNC(=O)c1ccccc1 | 11.4% | -21.6% | 24.3 | 28.8% | 14.7* | 15.9%
CC(=O)N1CCC2(CC1)CCN(c1cccc(-c3ccccc3)c1)CC2 | · | -5.0% | · | · | · | ·
COc1cccc(C2=NOC(C(=O)Nc3ccc4c(c3)OCO4)C2)c1OC (centres undefined) | 2.9% | -8.4% | 16.8 | 1.6% | 13.8 | 0.3%
CSc1cccc(NC(=S)N2CCC(N(C)C3CCCCC3C)CC2)c1 (centres undefined) | -12.0% | 5.8% | 13.2 | -29.9% | 0.9 | ·
SMILES | Pf growth 96h | FBPA Giardia inh | Shiga toxin inh | Pf growth 48h | Cycloheximide cs | NS1 inh
CCc1cccc(NC(=O)CSc2nc3c(c(=O)[nH]2)CCCC3)c1 | 8.28µM* | -3.9% | -8.5 | -9.0% | -5.4 | 7.5%
Cc1ccc(NC(=S)NCc2ccccn2)cc1 | 40.5% | -23.0% | 108.2* | 5.2% | 38.2* | -14.0%
CCOc1ccc(NC(=O)C2CCC(CNc3c(N4CCCCC4)c(=O)c3=O)CC2)cc1 (centres undefined) | 5.86µM* | 2.3% | -9.9 | 6.57µM* | 0.7 | -5.6%
CCc1cc(C(=O)N2CCCC(C(=O)c3ccc(Oc4ccccc4)cc3)C2)n(C)n1 (centres undefined) | 0.0% | 2.7% | -3.5 | ? | -1.5 | -42.7%
Cc1ccsc1/C=C1/SC(=O)N(CC(=O)N2CCOCC2)C1=O | 0.0% | 0.8% | 69.9 | 118.8% | 24.8* | -14.0%
c1ccc(-c2ccc(C3=Nn4c(nnc4-c4cc(-c5ccccc5)n[nH]4)SC3)cc2)cc1 | 11.7µM* | 0.0% | 11.0 | ? | 0.5 | 26.2%
Cc1ccc(C)c(N(C(=O)c2snc(C(N)=O)c2N)C(C(=O)NCC2CCCO2)c2ccc(C)o2)c1 (centres undefined) | 20.0% | -8.8% | -6.4 | ? | 1.6 | -7.7%
Cc1nc(SC(C)C(=O)NC2CCCC2)c2ccccc2n1 (centres undefined) | -11.9% | · | · | ? | · | ·
O=[N+]([O-])c1cccnc1NCCc1c[nH]c2ccccc12 | 102.4% | -8.7% | 67.6* | 141.3% | 30.8* | -2.9%
CCOc1ccccc1-c1nnc2n1N=C(c1ccccc1OC)CS2 | · | -2.0% | -4.2 | · | -3.7 | ·
O=C(O)c1cccc(N=Nc2c(S(=O)(=O)O)ccc3c2C(=O)c2ccccc2C3=O)c1O | · | · | · | · | · | 13.1%
O=C(O)c1ccccc1C(=O)c1ccc(-c2ccccc2)cc1 | ? | 9.3% | 92.0* | 21.5% | 44.4* | -3.6%
C=CCN(c1ccc(C(=O)Nc2ccc(C)c(C)c2)cc1)S(C)(=O)=O | 17.7% | -2.2% | 36.4 | 30.2% | 19.1* | -16.6%
COc1cc(CNc2ccc(O)cc2)cc(Br)c1OCc1ccccc1 | 59.6% | ? | -3.5 | ? | -1.8 | 0.2%
COc1ccc(NC(=O)C2CCCN(c3c4c(nc5ncnn35)CCC4)C2)cc1 (centres undefined) | 11.7µM* | 12.1% | 7.1 | -19.7% | 5.4 | -1.6%
CCOc1ccc(CN(CCC#N)C(=S)NC(=O)c2ccccc2)cc1 | ? | 7.1% | 12.7 | ? | 1.0 | -28.5%
O=C(Nc1nc2c(F)cc(F)cc2s1)c1ccco1 | 205.4% | -4.4% | 38.2* | 90.8% | 36.6* | -88.0%

Source: PubChem BioAssay (National Center for Advancing Translational Sciences (NCATS))
